Measurements from PubChem BioAssay (EPA / NIEHS).
Inconclusive results are not listed. The source holds several records for some structures; these can differ, active in one and inactive in another. Activity calls are given as the source filed them. The calls were made as follows, unless noted: active = hit-call score of the fitted dose curve at least 0.9, where 1 is the maximum; inactive = score below 0.9.

Assay: CCTE_Simmons_MITO_inhib_resp_rate: CCTE's HepG2 Seahorse XF Respirometric Screening Assay at Inhibited Respiratory State [full ETC block], Simmons Lab (AID 2284006)
Settings: actives raise or lower the signal
Method in brief: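 This endpoint is the respiration rate remaining after rotenone/antimycin A block, in HepG2 cells on a Seahorse XF96. Chemicals spanned 125 nM–100 uM final, in three biological replicates. OCR was read every 6 minutes for 72 minutes and compared with DMSO vehicle.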

Compound	outcome
O=C(O)C(F)(F)C(F)(F)C(F)(F)C(F)(F)C(F)(F)C(F)(F)C(F)(F)C(F)(F)C(F)(F)C(F)(F)F	inactive
C[C@]12CCC(=O)C[C@@H]1CC[C@@H]1[C@@H]2CC[C@]2(C)[C@@H](O)CC[C@@H]12	inactive
CC(C)(C)CC(C)(C)c1ccc(O)cc1	inactive
O=C(Nc1ccc2[nH]ccc2c1)c1cc2cc(F)ccc2n1Cc1cccc(F)c1	inactive
CC(=O)[O][Hg][c]1ccccc1	inactive
CCOP(=S)(OCC)Oc1nc(Cl)c(Cl)cc1Cl	inactive
CC(C)(c1ccccc1)c1ccc(O)c(C(C)(C)c2ccccc2)c1	inactive
O=[N+]([O-])c1ccc(O)c([N+](=O)[O-])c1	inactive
C=C(C)C(=O)[O][Sn]([CH2]CCC)([CH2]CCC)[CH2]CCC	inactive
CCCCCCCCc1ccc(O)cc1	inactive
CCC(C)(C)c1ccc(O)c(C(C)(C)CC)c1	inactive
O=C1C2(Cl)C3(Cl)C4(Cl)C(Cl)(Cl)C5(Cl)C3(Cl)C1(Cl)C5(Cl)C24Cl (stereo not given)	inactive
COc1cc(-c2ccc(N)c(OC)c2)ccc1N	inactive

Assay: CCTE_Simmons_MITO_viability: CellTiter-Glo Viability Assessment for CCTE's HepG2 Seahorse XF Respirometric Screening Assay [post-hoc], Simmons Lab (AID 2284007; active = hit-call score of the fitted dose curve at least 0.9, where 1 is the maximum;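 as to AC50: cells exposed to chemical for 90 min before the ATP read; actives lower ATP signal relative to DMSO baseline meaning reduced viability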)
Settings: not given
Method in brief: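 Luciferase-coupled ATP read-out after the Seahorse run: HepG2 cells treated 90 minutes with test chemical, 7-point series of 125 nM–100 uM final, in triplicate biological runs. Vehicle DMSO; dichlone as positive control over 8 concentrations.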

Compound	outcome	AC50
C[C@]12CCC(=O)C[C@@H]1CC[C@@H]1[C@@H]2CC[C@]2(C)[C@@H](O)CC[C@@H]12	inactive	
CC(C)(C)CC(C)(C)c1ccc(O)cc1	inactive	
CC(=O)[O][Hg][c]1ccccc1		81.7 µM (active)
CCOP(=S)(OCC)Oc1nc(Cl)c(Cl)cc1Cl		23.4 µM (active)
O=[N+]([O-])c1ccc(O)c([N+](=O)[O-])c1	inactive	18.1 µM (active)
C=C(C)C(=O)[O][Sn]([CH2]CCC)([CH2]CCC)[CH2]CCC		10.9 µM (active)
CCCCCCCCc1ccc(O)cc1	inactive	
CCC(C)(C)c1ccc(O)c(C(C)(C)CC)c1	inactive	
O=C1C2(Cl)C3(Cl)C4(Cl)C(Cl)(Cl)C5(Cl)C3(Cl)C1(Cl)C5(Cl)C24Cl (stereo not given)		71.6 µM (active)

Assay: CCTE_Shafer_MEA_acute_spike_number: CCTE's Neural Acute Assay for Total Number of Spikes, Shafer Lab (AID 2284008);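 as to AC50: curve fitted for decrease in spike count so AC50 reflects inhibitors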
Settings: not given
Method in brief: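 Using an adaptive detector set to 8x rms noise, spikes were counted in 40-min windows before and after compound addition (0.03-40 uM) to rat cortical networks at 37 C; the well-level change from baseline was analysed relative to DMSO.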

Compound	outcome	AC50
O=C(O)C(F)(F)C(F)(F)C(F)(F)C(F)(F)C(F)(F)C(F)(F)C(F)(F)C(F)(F)C(F)(F)C(F)(F)F	inactive	
C[C@]12CCC(=O)C[C@@H]1CC[C@@H]1[C@@H]2CC[C@]2(C)[C@@H](O)CC[C@@H]12		20 µM (active)
CC(C)(OO)c1ccccc1	inactive	
O=C(O)C(Cl)(Cl)Cl	inactive	
ClC1(Cl)C2(Cl)C3(Cl)C4(Cl)C(Cl)(Cl)C5(Cl)C3(Cl)C1(Cl)C5(Cl)C24Cl (stereo not given)	inactive	
CC(C)(C)CC(C)(C)c1ccc(O)cc1		6.06 µM (active)
O=C(Nc1ccc2[nH]ccc2c1)c1cc2cc(F)ccc2n1Cc1cccc(F)c1		1.43 µM (active)
CC(=O)[O][Hg][c]1ccccc1	inactive	
CC(C)(c1ccccc1)c1ccc(O)c(C(C)(C)c2ccccc2)c1		8.24 µM (active)
CCOP(=S)(OCC)SCSP(=S)(OCC)OCC	inactive	
CCC(=O)C(CC(C)N(C)C)(c1ccccc1)c1ccccc1 (stereo not given)		0.0569 µM (active)
C=C(C)C(=O)[O][Sn]([CH2]CCC)([CH2]CCC)[CH2]CCC		0.0312 µM (active)
CCCCCCCCc1ccc(O)cc1		3 µM (active)
CCC(C)(C)c1ccc(O)c(C(C)(C)CC)c1		4.73 µM (active)
O=C1C2(Cl)C3(Cl)C4(Cl)C(Cl)(Cl)C5(Cl)C3(Cl)C1(Cl)C5(Cl)C24Cl (stereo not given)		1.84 µM (active)

Assay: CCTE_Shafer_MEA_acute_firing_rate_mean: CCTE's Neural Acute Assay for Mean Firing Rate, Shafer Lab (AID 2284009);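 also: analyzed for loss of signal so actives lower firing rate relative to DMSO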
Settings: not given
Method in brief: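 Rat cortical neuron cultures matured to DIV 13 or 15, equilibrated 20 min at 37 C, then recorded 40 min for baseline. Compound (0.03-40 uM) added and a further 40 min recorded; percent change in mean firing rate calculated per well.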

Compound	outcome	AC50
O=C(O)C(F)(F)C(F)(F)C(F)(F)C(F)(F)C(F)(F)C(F)(F)C(F)(F)C(F)(F)C(F)(F)C(F)(F)F	inactive	
C[C@]12CCC(=O)C[C@@H]1CC[C@@H]1[C@@H]2CC[C@]2(C)[C@@H](O)CC[C@@H]12		20 µM (active)
CC(C)(OO)c1ccccc1	inactive	
O=C(O)C(Cl)(Cl)Cl	inactive	
ClC1(Cl)C2(Cl)C3(Cl)C4(Cl)C(Cl)(Cl)C5(Cl)C3(Cl)C1(Cl)C5(Cl)C24Cl (stereo not given)	inactive	
CC(C)(C)CC(C)(C)c1ccc(O)cc1		6.07 µM (active)
O=C(Nc1ccc2[nH]ccc2c1)c1cc2cc(F)ccc2n1Cc1cccc(F)c1		1.43 µM (active)
CC(=O)[O][Hg][c]1ccccc1	inactive	
CC(C)(c1ccccc1)c1ccc(O)c(C(C)(C)c2ccccc2)c1		8.32 µM (active)
CCOP(=S)(OCC)SCSP(=S)(OCC)OCC	inactive	
CCC(=O)C(CC(C)N(C)C)(c1ccccc1)c1ccccc1 (stereo not given)		0.052 µM (active)
C=C(C)C(=O)[O][Sn]([CH2]CCC)([CH2]CCC)[CH2]CCC		0.0311 µM (active)
CCCCCCCCc1ccc(O)cc1		3.15 µM (active)
CCC(C)(C)c1ccc(O)c(C(C)(C)CC)c1		4.69 µM (active)
O=C1C2(Cl)C3(Cl)C4(Cl)C(Cl)(Cl)C5(Cl)C3(Cl)C1(Cl)C5(Cl)C24Cl (stereo not given)		1.84 µM (active)

Assay: CCTE_Harrill_HTTr_Viability_MCF7: CCTE's 6-hour Cell Viability Assessment for the High-Throughput Transcriptomics (HTTr) Platform, in MCF-7 cells cultured in DMEM + 10% fetal bovine serum, Harrill Lab (AID 2284010)
Settings: not given
Method in brief: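 Propidium iodide exclusion, imaged by high-content analysis, gauged viability after a six-hour exposure across eight concentrations. Cells were MCF-7 grown in DMEM with 10% fetal bovine serum; fits run in both directions against DMSO.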

Compound	outcome	AC50
O=C(O)C(F)(F)C(F)(F)C(F)(F)C(F)(F)C(F)(F)C(F)(F)C(F)(F)C(F)(F)C(F)(F)C(F)(F)F	inactive	
CC12CC1(C)C(=O)N(c1cc(Cl)cc(Cl)c1)C2=O (stereo not given)	inactive	
C[C@]12CCC(=O)C[C@@H]1CC[C@@H]1[C@@H]2CC[C@]2(C)[C@@H](O)CC[C@@H]12	inactive	
Cc1ccc2ccccc2c1C	inactive	
CC(C)(OO)c1ccccc1	inactive	
O=C(O)C(Cl)(Cl)Cl	inactive	
ClC1(Cl)C2(Cl)C3(Cl)C4(Cl)C(Cl)(Cl)C5(Cl)C3(Cl)C1(Cl)C5(Cl)C24Cl (stereo not given)	inactive	
CN(CCCC(=O)c1cccnc1)N=O	inactive	
CC(C)c1cccc(C(C)C)c1O	inactive	
CC(C)(C)CC(C)(C)c1ccc(O)cc1	inactive	
COP(=O)(OC)O/C(=C\Cl)c1cc(Cl)c(Cl)cc1Cl	inactive	
COP(=S)(OC)Oc1ccc(Sc2ccc(OP(=S)(OC)OC)cc2)cc1	inactive	
Cc1ccccc1C(=O)Nc1cccc(OC(C)C)c1	inactive	
C[C@H]1O[C@@H](O[C@H]2[C@@H](O)C[C@H](O[C@H]3[C@@H](O)C[C@H](O[C@H]4CC[C@@]5(C)[C@H](CC[C@@H]6[C@@H]5CC[C@]5(C)[C@@H](C7=CC(=O)OC7)CC[C@]65O)C4)O[C@@H]3C)O[C@@H]2C)C[C@H](O)[C@@H]1O	inactive	
O=C(Nc1ccc2[nH]ccc2c1)c1cc2cc(F)ccc2n1Cc1cccc(F)c1	inactive	
CC(=O)[O][Hg][c]1ccccc1		53.5 µM (active)

Compound	outcome	AC50
CCOP(=S)(OCC)Oc1nc(Cl)c(Cl)cc1Cl	inactive	
CC(C)(c1ccccc1)c1ccc(O)c(C(C)(C)c2ccccc2)c1	inactive	
O=[N+]([O-])c1ccc(O)c([N+](=O)[O-])c1	inactive	
CCOP(=S)(OCC)SCSP(=S)(OCC)OCC	inactive	
CCC(=O)C(CC(C)N(C)C)(c1ccccc1)c1ccccc1 (stereo not given)	inactive	
C=C(C)C(=O)[O][Sn]([CH2]CCC)([CH2]CCC)[CH2]CCC		22.3 µM (active)
Clc1ccc(COC(Cn2ccnc2)c2ccc(Cl)cc2Cl)cc1 (stereo not given)	inactive	
CCCCCCCCc1ccc(O)cc1	inactive	
CC(C)CCCCCCOC(=O)c1ccccc1C(=O)OCCCCCCC(C)C	inactive	
CCC(C)(C)c1ccc(O)c(C(C)(C)CC)c1		42.1 µM (active)
O=C1C2(Cl)C3(Cl)C4(Cl)C(Cl)(Cl)C5(Cl)C3(Cl)C1(Cl)C5(Cl)C24Cl (stereo not given)	inactive	
C[C@H]1CCCC(=O)CCC/C=C/c2cc(O)cc(O)c2C(=O)O1	inactive	
COP(=S)(OC)Oc1cc(Cl)c(Cl)cc1Cl	inactive	
CC(C)(c1ccc(OCC2CO2)cc1)c1ccc(OCC2CO2)cc1 (stereo not given)	inactive	
COc1cc(-c2ccc(N)c(OC)c2)ccc1N	inactive	
CCSC(C)CC1CC(=O)C(C(CC)=NOC/C=C/Cl)=C(O)C1 (stereo not given)	inactive	
